# Shown are actives, neighbours in structure and some others; about 4% of the full set was active somewhere.
# tim10-1 inh – tim10-1 yeast growth inhibition; S. cerevisiae tim10-1 ts strain growth, BacTiter-Glo, 24 h; inhibition, % at 20 µM; actives 2.2% (n = 330,000); AID 463190;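 active = inhibition of at least 40%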;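 note: mutant grown at 25 °C; 0% = DMSO wells with yeast and 100% = wells holding no yeast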
# NALP3 yeast inh – blocks the NALP3 inflammasome reconstituted in yeast | Yeast reconstituted NLRP3/ASC/caspase-1, beta-gal luminescence, 24 h | inhibition, % at 10 µM | actives 0.39% (n = 330,000) | AID 2825;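 active = inhibition of 50% or more; inactive = inhibition below 50%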;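 note: plate controls were induced DMSO wells for no effect and uninduced yeast grown without galactose for full effect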
# tim23-1 inh – growth inhibitors of tim23-1 mutant yeast. S. cerevisiae tim23-1 growth, BacTiter-Glo luminescence, 24 h. inhibition, % at 20 µM. actives 1.3% (n = 330,000). AID 463212;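 active = growth inhibition of the mutant yeast at or above 50%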;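 note: temperature-sensitive mutant grown at 25 °C; plate controls were DMSO-treated mutant yeast for no effect and medium wells lacking yeast for full effect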
# NALP1 yeast inh – NALP1 inhibition. actives 0.61% (n = 280,000). inhibition, % at 10 µM. S. cerevisiae NALP1/ASC/caspase-1 growth, X-gal OD620, 72 h. AID 2071; in the data active = inhibition mostly above about 24%, no sharp cut-off; inactive = mostly below about 32%
# TIM10 inh – growth inhibitors of TIM10 yeast strain. S. cerevisiae TIM10 strain growth, BacTiter-Glo luminescence, 24 h. inhibition, % at 10 µM. actives 1.4% (n = 330,000). AID 463195;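 active = inhibition of 40% or more at the single tested concentration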;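 note: wild-type TIM10 isogenic control strain grown at permissive 25 °C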
# tim10-1 confirm – tim10-1 yeast growth inhibition, confirmed | AID 463213 | inhibition, % at 20 µM | shares compounds with tim10-1 inh | actives 56% (n = 7,400) | S. cerevisiae tim10-1 ts strain growth, BacTiter-Glo, 24 h;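 active = inhibition of yeast growth at or above a set limit in either of two repeat tests at 20 µM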;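 note: tim10-1 mutant grown at permissive 25 °C to find synthetic lethal compounds; 0% = DMSO yeast wells and 100% = medium wells without yeast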
# tim10 confirm – confirmation of TIM10 yeast growth inhibitors; actives 63% (n = 4,600); shares compounds with TIM10 inh; S. cerevisiae tim10 strain growth, BacTiter-Glo luminescence, 24 h; inhibition, % at 10 µM;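 active = inhibition of yeast growth at or above a set limit in either of two replicates at 10 µM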;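 note: this counterscreen used the strain with wild-type TIM10; 0% = yeast with DMSO and 100% = medium wells lacking yeast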
# tim23-1 conf – tim23-1 yeast growth inhibition, confirmed; actives 83% (n = 4,400); inhibition, % at 20 µM; S. cerevisiae tim23-1 growth, BacTiter-Glo luminescence, 24 h; shares compounds with tim23-1 inh;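 active = inhibition above about 39% in either of two replicate wells at 20 µM, limit read from the data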;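 note: temperature-sensitive tim23-1 mutant grown at 25 °C; 0% = DMSO wells with yeast and 100% = medium wells without yeast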
# Starred values were filed as active, the others as inactive; . = no result given.
SMILES,tim10-1 inh,NALP3 yeast inh,tim23-1 inh,NALP1 yeast inh,TIM10 inh,tim10-1 confirm,tim10 confirm,tim23-1 conf
Cc1nn(Cc2c(F)c(F)c(F)c(F)c2F)c(C)c1NC(=O)c1ccc(COc2ccccc2Cl)cc1,.,.,.,-26,.,.,.,.
Cc1ccc(C(=C2C3C=CC2C2C(=O)NC(=O)C32)c2ccc(C)cc2)cc1 (centres undefined),32,-14,13,4,15,.,.,.
N/C(Cc1ccc([N+](=O)[O-])cc1)=N\OC(=O)CC1CCCCC1,65*,31,79*,39,86*,64*,92*,83*
COc1ccc(/C=C2\SC(N3CCc4ccccc4C3)=NC2=O)cc1,55*,25,65*,55,53*,50*,-14,52*
COc1ccc(/C=C2/SC(=O)N(NS(=O)(=O)c3ccccc3)C2=S)cc1OC,28,2,26,6,13,.,.,.
Cn1c(N/N=C/c2c[nH]c3ccccc23)nc2ccccc21,11,14,-25,5,-10,.,.,.
CC(=O)c1cccc(NS(=O)(=O)c2ccc(-c3cnc(C4CC4)o3)cc2)c1,32,-1,27,14,-11,.,.,.
O=C(O)c1ccc(N2C(=O)C3C4c5ccccc5C(Br)(c5ccccc54)C3C2=O)cc1 (centres undefined),18,5,20,-9,-6,.,.,.
S=C1NC2=C(CCC/C2=C\c2ccccc2)C(c2ccccc2)N1 (centres undefined),25,-12,14,23,16,.,.,.
Cc1cc(C)c(S(=O)(=O)/N=C2\C=C(Nc3ccc(C(=O)O)cc3)C(=O)c3ccccc32)c(C)c1,43*,28,60*,6,24,35*,.,63*
CCC(C(=O)NCCN1CCOCC1)n1nc(C)n2c(cc3sccc32)c1=O (centres undefined),11,20,13,21,-6,.,.,.
COc1ccc2c(C)nc(Nc3nc(C)c(C)c(=O)[nH]3)nc2c1,71*,13,49,6,66*,61*,50*,.
CC1CCCCN1c1nc(-c2ccncc2)nc2ccccc12 (centres undefined),47*,1,53*,14,53*,43*,41*,53*
CCn1c(/C=C2\C(=O)N(C)c3ccccc32)nc2ccccc2c1=O,45*,14,52*,4,43*,39*,25,52*
O=C(c1ccccc1)C(CCC(CN1CCOCC1)C(=O)c1ccccc1)CN1CCOCC1 (centres undefined),54*,41,53*,-3,60*,48*,68*,47*
COc1ccc(C(=O)NCCNc2nc3cc(C)c(C)cc3cc2C)cc1,33,21,38,-11,16,.,.,.
O=C(NN=Cc1ccccc1OC(F)F)c1cccc(S(=O)(=O)N2CCCC2)c1,16,2,19,.,11,.,.,.
O=C(Nc1ccc(N2CCOCC2)cc1)c1nc2ccccc2s1,9,10,-7,.,9,.,.,.
Cc1sc(NC(=O)CCl)c(C(=O)c2ccccc2)c1C,43*,20,52*,29,46*,39*,9,38*
O=C(c1ccc2c(c1)OCCO2)C1CCN(S(=O)(=O)c2ccccc2F)CC1,50*,23,53*,5,42*,43*,30,48*
Cc1ccc(S(=O)(=O)c2c(C)nn(C(C)(C)C)c2OC(=O)c2ccco2)cc1,47*,18,64*,13,31,32*,.,46*
Cc1cccc(/C(N)=N/OC(=O)CCC2CCCCC2)c1,50*,-20,64*,22,62*,56*,75*,72*
CC(=O)N/C(=N\OCc1ccccc1Cl)c1nonc1NC(C)=O,3,-19,4,6,8,.,.,.
COc1cccc(/C=C2\SC(=S)N(CCCC(=O)N3CCCC3)C2=O)c1,42*,23,58*,4,33,23,.,51*
O=C(NC(=S)Nc1ccccc1Br)C1CCC1,40*,20,58*,10,38,25,.,40*
SMILES,tim10-1 inh,NALP3 yeast inh,tim23-1 inh,NALP1 yeast inh,TIM10 inh,tim10-1 confirm,tim10 confirm,tim23-1 conf
Oc1c(Cl)cc(Cl)cc1/C=N/NC(=S)NC1CC2C=CC1C2 (centres undefined),48*,13,57*,-12,36,50*,.,72*
O=C(N/N=C/c1ccccc1)c1cc(=O)[nH]c2ccccc12,12,14,8,28,-2,.,.,.
COC(=O)c1cc(=O)n(-c2ccccc2)c(=Nc2ccccc2)s1,51*,3,73*,52,18,43*,.,52*
Cc1ccc2c(c1)N=C(c1ccccc1)CC(C(Cl)Cl)=N2,60*,25,74*,-27,60*,48*,56*,67*
O=C(COC(=O)c1cnccn1)N=c1sccn1Cc1ccccc1Cl,-16,13,-22,.,-25,.,.,.
O=C(CS(=O)c1ccc(C(F)(F)F)cc1[N+](=O)[O-])Oc1ccccc1 (centres undefined),50*,-19,72*,-24,70*,57*,46*,75*
C/C(=N\NC(=O)c1nnn(-c2nonc2N)c1C(C)C)c1ccc2ccccc2c1,0,10,4,31,4,.,.,.
COc1ccc(/C(N)=N/OC(=O)c2ccc3c(c2)OCO3)cc1OC,69*,10,59*,-4,47*,75*,46*,56*
Cn1nc([N+](=O)[O-])nc1Sc1nnnn1-c1ccc(C(=O)O)cc1,-5,-4,4,4,-9,.,.,.
Cc1cc(C(=O)Nc2ccon2)ccc1[N+](=O)[O-],-18,1,-1,.,5,.,.,.
O=C(CCn1cccc1)Nc1ccc(OC(F)(F)F)cc1,3,46,21,9,-5,.,.,.
CCN1/C(=C\c2ccc3cc(C)ccc3[n+]2CC)Sc2cc(C)c(C)cc21,.,.,.,-13,.,.,.,.
CCN(CC1CCCO1)C(=O)c1cc(COc2cc(C)c(Cl)c(C)c2)on1 (centres undefined),10,19,4,-1,7,.,.,.
Cn1c(Cn2nnc(-c3ccccc3)n2)nnc1SCc1ccccc1Cl,39,8,24,14,5,.,.,.
CCOc1ccc(N(CC)C(=O)c2cn(CC)c(=O)c3cc(OC)c(OC)cc23)cc1,14,14,1,-1,-16,.,.,.
CCCOC(=O)Nc1nnc(CCC)s1,1,28,19,-7,0,.,.,.
O=C(Cn1c(=O)oc2ccccc21)Nc1ccccc1Cl,-15,13,11,16,-8,.,.,.
CN1C(=O)/C(=C\c2cc(N=Nc3ccccc3)ccc2O)SC1=S,42*,39,62*,7,40,24,.,67*
Cc1ccc(Nc2nc(=O)c3cccnc3s2)c(Br)c1,47*,32,51*,.,31,36*,.,50*
